Compound activity as filed in PubChem.
AHR act = activates the human aryl hydrocarbon receptor. P35869. AHR-responsive luciferase reporter cells, luminescence. activation, % at 5 µM. actives 2.5% (n = 320,000); in the data active means activation above about 47%
hgDAF12 agonist = hgDAF-12 agonism, primary luciferase screen; HEK293 GAL4-hgDAF12 UAS-luciferase reporter, agonist luminescence; normalized to butyrate control; activation, % at 6.8 µM; actives 1.8% (n = 370,000); AID 687014;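 active means activation above a cutoff set at the mean of all screened compounds plus 3 SD, cut at about 10% in these data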
DAX1 inh-1 = inhibits human nuclear receptor DAX1 | P51843 | HEK293 Gal4-DAX1 luciferase reporter, luminescence | inhibition, % at 6.75 µM | actives 0.99% (n = 340,000) | AID 504766;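 active means inhibition above the mean over all tested compounds plus 3 SD, cut at about 4.2% in these data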;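 further: inhibition shows as a rise in luminescence from relieved DAX1 repression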
DAX1 inh-2 = inhibitors of DAX1 repression of SF-1 activated StAR promoter | HEK293T StAR-luciferase reporter, SF-1/DAX-1 repression relief | inhibition, % at 6.8 µM | actives 1.1% (n = 370,000);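 active means inhibition above the mean over all tested compounds plus 3 SD, cut at about 3.6% in these data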;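 further: higher inhibition means more luminescence from relief of DAX-1 repression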
ssDAF12 agonist = S. stercoralis DAF-12 activation, primary screen; HEK293 ssDAF-12/GRIP1 lit1-tk-luc reporter, luminescence; % of 3 µM dafachronic acid response; activation, % at 6.8 µM; actives 1% (n = 370,000); AID 652126;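 active means activation above the mean over all tested compounds plus 3 SD, cut at about 0.9% in these data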
hcDAF12 agonist = activators of H. contortus DAF-12 nuclear receptor; HEK293 hcDAF-12 lit1-tk-luc reporter, luminescence; 0% DMSO, 100% Δ7-dafachronic acid; activation, % at 6.8 µM; actives 1.4% (n = 370,000);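 active means activation above the mean of all tested compounds plus 3 SD, cut at about 5.5% in these data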
DAX1 conf = NR0B1 (human) inhibition, confirmation; shares compounds with DAX1 inh-2; HEK293T StAR-promoter luciferase reporter, SF-1/DAX-1 repression; inhibition, % at 6.8 µM; actives 87% (n = 2,400); AID 652134;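 active means inhibition above the average of every tested compound plus 3 SD, cut at about 3.8% in these data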;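 further: active compounds raise luminescence by relieving repression of the StAR reporter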
Target sequence (P51843 whole entry, looked up): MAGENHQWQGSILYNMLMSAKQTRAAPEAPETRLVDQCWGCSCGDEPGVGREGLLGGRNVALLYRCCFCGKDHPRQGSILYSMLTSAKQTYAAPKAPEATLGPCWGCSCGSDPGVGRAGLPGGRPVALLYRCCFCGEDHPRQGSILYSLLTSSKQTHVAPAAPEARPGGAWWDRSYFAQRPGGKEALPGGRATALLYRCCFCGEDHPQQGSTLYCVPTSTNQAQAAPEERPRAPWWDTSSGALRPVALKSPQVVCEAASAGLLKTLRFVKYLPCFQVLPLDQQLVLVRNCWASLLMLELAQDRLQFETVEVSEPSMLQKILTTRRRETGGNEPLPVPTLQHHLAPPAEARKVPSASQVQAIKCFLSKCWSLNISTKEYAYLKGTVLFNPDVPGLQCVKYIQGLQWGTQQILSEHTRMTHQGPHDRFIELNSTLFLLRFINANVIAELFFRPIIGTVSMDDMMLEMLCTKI
SF1 AF2mut Luc = nonselective inhibitor or artifact in SF-1 mutant DAX1 counter-screen; shares compounds with DAX1 inh-2; HEK293 StAR-luciferase, SF-1 AF2 mutant, luminescence; inhibition, % at 6.8 µM; actives 78% (n = 2,400); AID 652136;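 active means inhibition above the mean of all tested compounds plus 3 SD, cut at about 3% in these data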
Hits are given with their value; i = inactive; nt = no result shown. The list is not random: actives were taken first. Their share in the collection is about 5.7%.

SMILES | AHR act | hgDAF12 agonist | DAX1 inh-1 | DAX1 inh-2 | ssDAF12 agonist | hcDAF12 agonist | DAX1 conf | SF1 AF2mut Luc
O=C(Nc1cccc(O)c1)c1noc2c1CCc1ccccc1-2 | i | i | i | 7.0 | i | 6.3 | 16 | 6.3
COc1ccc(-c2cn3cc(C)ccc3n2)cc1F | i | i | i | 4.8 | i | 5.6 | 12 | i
COc1ccc(O)c(C(=O)CC(=O)c2cccnc2)c1 | nt | i | i | 6.5 | i | i | 7.3 | 6.9
COc1ccc(-n2cc(CN3CCCC3)c(-c3cccc(F)c3)n2)cc1 | i | i | i | i | i | i | nt | nt
Oc1ccc(Br)cc1C=Nc1ccc(Cl)cc1 | i | i | i | i | i | i | nt | nt
COc1ccc(NC(=O)CCCN2C(=O)C(c3ccccc3)Oc3cccnc32)c(OC)c1 (stereo not drawn) | i | i | i | i | i | i | nt | nt
O=C1CC(c2ccccc2)CC2=C1C1(CCCC1)N=C(Nc1nc3ccccc3o1)N2 (stereo not drawn) | nt | i | nt | 4.5 | i | i | i | i
CCc1ccc(CNc2ccc3c(c2)ncn3C)cc1 | i | i | i | 4.6 | i | i | 7.9 | 6.9
CN(CCC#N)C(=O)COC(=O)c1ccc(CNS(=O)(=O)c2ccc(F)c(Cl)c2)cc1 | i | i | i | i | i | i | nt | nt
Cc1ccc(C)c2[nH]c(=O)c(CN(Cc3cccs3)C(=S)NCc3ccco3)cc12 | i | i | i | i | i | i | nt | nt
CCc1ccc(C(=O)Nc2nc(C)cs2)s1 | i | 11 | i | 16 | i | i | 9.9 | 6.1
CCN(CC)C1=C(Cl)C(=O)C(Cl)C12OCCO2 (stereo not drawn) | i | i | nt | i | i | i | nt | nt
O=C(O)c1cccc(Nc2nc3ccccc3nc2NS(=O)(=O)c2ccc(F)cc2)c1 | i | i | i | 6.6 | i | i | i | 3.9
O=C(Nc1ccc([N+](=O)[O-])cc1)N1CCCCC1 | i | i | i | i | i | i | nt | nt
CCCCCCN1C[C@H](O)[C@@H](n2cc(-c3ccc(F)cc3)nn2)C[C@@H]1c1ccccc1 | nt | i | i | i | i | i | nt | nt
COC(=O)[C@H](CC(C)C)N(CCCc1cn(Cc2ccccc2)nn1)S(=O)(=O)c1ccccc1Br | nt | i | nt | i | i | i | nt | nt
Cc1ccc(NC(=O)C/C(N)=N/OC(=O)Nc2cccc(C)c2)cc1 | i | i | i | 5.0 | i | i | i | i
Cc1nnc(NC(=O)c2ccc3ccccc3c2)s1 | i | i | i | 5.4 | i | i | 10 | 5.4
O=C(COc1ccc(Br)cc1Cl)NC(=S)Nc1ccccn1 | i | i | 5.2 | 4.8 | i | i | 16 | 3.0
Cc1ccc(NC(=O)c2cncc(Br)c2)nc1 | i | i | i | 4.5 | i | i | 5.8 | 6.3
O=S(=O)(c1cccc(Br)c1)N1CCN(C(=S)NCC2CCCO2)CC1 (stereo not drawn) | i | i | i | i | i | i | nt | nt
O=C(NCCc1ccc(F)cc1)c1ccc2c(=O)n3c(nc2c1)CCC3 | i | i | i | 6.3 | i | i | i | 3.4
CCN(CC)C(=O)c1cn(CCC#N)nc1-c1ccc(F)cc1 | i | i | i | i | i | i | nt | nt
Cc1ccc(C)c(OCC(=O)Nc2ccc(S(=O)(=O)Nc3onc(C)c3C)cc2)c1 | i | i | i | i | i | i | nt | nt
S=C(Nc1nc2c(s1)CCCC2)NC1CC1 | nt | i | i | 5.3 | i | i | 6.4 | 4.3
SMILES | AHR act | hgDAF12 agonist | DAX1 inh-1 | DAX1 inh-2 | ssDAF12 agonist | hcDAF12 agonist | DAX1 conf | SF1 AF2mut Luc
COc1ccccc1CCNC(=O)COc1cccc2c1OC(C)(C)C2 | i | i | i | 4.6 | i | i | i | i
CCCCN(C)CCNC(=O)CN1C(=O)CSc2ccc(S(=O)(=O)N3CCCC3)cc21 | i | i | i | 7.2 | i | i | i | i
N#CC(C(=O)Nc1cccc(Cl)c1)=C1Nc2ccccc2N1 | i | i | i | i | i | i | nt | nt
COc1ccc(NC(=O)C(=O)NCC2CCCN2S(=O)(=O)c2ccc(C)cc2)cc1 (stereo not drawn) | i | i | i | 6.4 | i | i | 13 | i
Cc1ccc(OCc2cc(C(=O)N3CCN(C)C[C@@H]3c3ccccc3)no2)cc1C | i | i | i | i | i | i | nt | nt
CN=C(Nc1cccnc1)c1cccc(C(F)(F)F)c1 | i | i | i | i | i | i | nt | nt
CCC(C(=O)Nc1ccccc1N1CCCC1)c1cccc(Cl)c1 (stereo not drawn) | nt | i | nt | i | i | i | nt | nt
O=C(Nc1ccccc1)C(=O)Nc1ccc2c(c1)N(C(=O)C1CC1)CCC2 | i | 11 | i | 6.0 | i | i | 4.1 | i
O=C(c1cccc(C(F)(F)F)c1)C1CCCN(C(=O)CCn2cnnn2)C1 (stereo not drawn) | i | i | i | i | i | i | nt | nt
COc1cccc(NC(=S)N(CCCN2CCOCC2)C(C)c2cc3ccccc3o2)c1 (stereo not drawn) | i | i | i | i | i | i | nt | nt
O=C(NCc1ccccc1F)C1CCCN(S(=O)(=O)N2CCOCC2)C1 (stereo not drawn) | i | i | i | i | i | i | nt | nt
COc1ccc(CNc2ccc3c(c2)nc(C)n3C)cc1 | i | i | i | i | i | i | nt | nt
COc1cccc(CNC(=O)[C@H]2CCCN2C(=O)[C@H]2CCCN2C(=O)c2ccccc2)c1 | nt | i | nt | i | i | i | nt | nt
O=C(Nc1ccccc1C(=O)Nc1ccc(Br)cn1)c1ccccc1Cl | i | i | i | i | i | i | nt | nt
O=C(Nc1ccc2nc3n(c(=O)c2c1)CCCCC3)c1ccccn1 | i | 13 | i | 4.8 | i | i | 9.1 | 4.7
COc1ccc(-c2cc(NC=O)c3ncc(-c4cc(OC)c(OC)c(OC)c4)n3c2)cc1 | nt | i | nt | 4.6 | i | i | 4.0 | i
O=[N+]([O-])c1ccccc1OCCOc1ccccc1[N+](=O)[O-] | i | i | i | i | i | i | nt | nt
CC(NC(=O)COc1ccc(Br)cc1)C1CCCO1 (stereo not drawn) | i | i | i | i | i | i | nt | nt
CN1CCN(C(=O)c2cc(COc3ccccc3)on2)[C@@H](c2ccccc2)C1 | i | 11 | i | 5.8 | 1.1 | i | 6.0 | i
CC(=O)NC(CC(=O)N1CCN(C(C)=O)CC1)c1ccccc1 (stereo not drawn) | i | i | i | 5.3 | i | i | i | i
Cc1ccc(C)c(OCc2cc(C(=O)N3CCN(C(=O)c4ccco4)CC3)no2)c1 | i | i | i | 6.4 | i | i | 6.2 | 4.1
COc1cccc(NC(=O)CN(C)C(=O)CSc2nc(C)cc(C)n2)c1 | i | i | i | i | i | i | nt | nt
O=C(NC1=NCCS1)c1ccccc1Br | i | i | nt | i | i | i | nt | nt
Cc1ccc(S(=O)(=O)N2CCN(C(=O)Cn3cnc4c3c(=O)n(C)c(=O)n4C)CC2)cc1C | i | i | i | 5.0 | i | i | i | i
